Jurkat NFkB inh = lowers PMA/ionomycin-induced NF-kB signal in Jurkat cells; inhibition, % at 4 µM; actives 0.53% (n = 330,000); PMA/ionomycin-induced NF-kB luciferase reporter, luminescence; in the data active = inhibition above about 50%
aSyn 5UTR inh = MLPCN primary screen, SNCA 5' untranslated region | actives 0.82% (n = 300,000) | inhibition, % (tested at 7.5 µM) | alpha-synuclein 5'UTR reporter, inhibitor activity; in the data active = inhibition above about 60%;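 also: H4 neuroglioblastoma cells stably carrying SNCA 5'UTR luciferase fusion; 0% = DMSO wells and 100% = positive control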
Gli-Sufu antag = antagonists of Gli-Sufu signaling | Sufu-KO-LIGHT fibroblasts, Gli luciferase reporter luminescence | inhibition, % at 5 µM | actives 0.74% (n = 340,000) | AID 588413;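 active = inhibition above about 55%, limit read from the data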;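 also: 0% = DMSO-treated cells and 100% = wells with medium but no cells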
CSC inhib = cancer stem cell inhibition. inhibition, % at 7.5 µM. actives 1.1% (n = 300,000). cancer stem cell-like cells viability, luminescence. AID 2717; in the data active = inhibition above about 75%; tested in HMLE shEcad cells
697 NFkB inh = lowers PMA/ionomycin-induced NF-kB signal in 697 B cells; 697 B-cell NF-kB luciferase reporter, 16 h; inhibition, % at 4 µM; actives 0.33% (n = 330,000); AID 435022; in the data active = inhibition above about 35%
Mdm2 MdmX PPI = inhibitors of human Mdm2/MdmX interaction; actives 3% (n = 330,000); inhibition, % at 8 µM; O15151+Q00987; AID 485346; SaOS-2 split-luciferase Mdm2/MdmX complementation, luminescence;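 active = inhibition of at least 50% at 8 µM in the primary screen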
Target sequence (O15151 whole entry, looked up): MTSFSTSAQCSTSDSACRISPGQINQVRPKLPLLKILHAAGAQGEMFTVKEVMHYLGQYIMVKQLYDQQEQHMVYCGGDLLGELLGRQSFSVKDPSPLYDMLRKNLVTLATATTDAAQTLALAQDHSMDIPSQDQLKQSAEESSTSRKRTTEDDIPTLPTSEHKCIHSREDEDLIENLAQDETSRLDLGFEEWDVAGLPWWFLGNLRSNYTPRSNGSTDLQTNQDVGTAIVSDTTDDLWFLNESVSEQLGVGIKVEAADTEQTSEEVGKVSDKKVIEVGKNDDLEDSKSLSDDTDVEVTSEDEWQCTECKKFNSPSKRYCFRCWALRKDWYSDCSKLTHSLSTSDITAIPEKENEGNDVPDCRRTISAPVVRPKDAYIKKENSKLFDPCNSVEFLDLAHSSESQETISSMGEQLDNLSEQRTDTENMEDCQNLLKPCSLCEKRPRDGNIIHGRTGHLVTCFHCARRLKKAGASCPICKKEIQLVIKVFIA
Target sequence (Q00987 whole entry, looked up): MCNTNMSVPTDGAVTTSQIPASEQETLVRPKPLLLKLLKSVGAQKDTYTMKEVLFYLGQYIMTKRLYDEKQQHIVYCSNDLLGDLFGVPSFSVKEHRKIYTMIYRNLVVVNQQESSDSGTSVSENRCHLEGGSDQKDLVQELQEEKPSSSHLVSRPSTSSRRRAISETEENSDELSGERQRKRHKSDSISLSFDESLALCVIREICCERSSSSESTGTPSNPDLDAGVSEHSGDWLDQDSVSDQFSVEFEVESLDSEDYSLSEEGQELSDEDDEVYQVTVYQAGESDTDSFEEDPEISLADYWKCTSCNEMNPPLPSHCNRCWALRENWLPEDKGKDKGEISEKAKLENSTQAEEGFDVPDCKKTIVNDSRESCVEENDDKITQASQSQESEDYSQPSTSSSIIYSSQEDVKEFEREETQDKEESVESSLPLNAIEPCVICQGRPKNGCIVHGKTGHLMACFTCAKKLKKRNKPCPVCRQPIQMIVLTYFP
Mdm2 MdmX conf = confirmation of human Mdm2/MdmX interaction inhibitors; shares compounds with Mdm2 MdmX PPI; Mdm2-MdmX binding, luminescent assay; inhibition, % at 8 µM; actives 55% (n = 10,000); in the data active = inhibition above about 40%
FLuc counter = full-length luciferase inhibition in Mdm2/MdmX counter-screen | shares compounds with Mdm2 MdmX PPI | SaOS-2 full-length luciferase counterscreen, luminescence | inhibition, % at 8 µM | actives 77% (n = 6,200) | AID 504607;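 active = mean inhibition at 8 µM reaching about 37%, which flags the compound as non-specific, limit read from the data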;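 also: p53-null SaOS-2 cells with luciferase driven by a doxycycline-inducible promoter; compound on cells about two nights before reading with doxycycline added after day one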
The depositor's hits bear a star; ? = inconclusive; . = no result shown; ! = a repeat was not active. Most compounds without a hit are left out; they make up all but 4.5% or so of the library.

SMILES	Jurkat NFkB inh	aSyn 5UTR inh	Gli-Sufu antag	CSC inhib	697 NFkB inh	Mdm2 MdmX PPI	Mdm2 MdmX conf	FLuc counter
CCn1ccnc1CN(C)Cc1c(C(=O)N2CCCCCCC2)nc2ccc(Cl)cn12	-26	-7	10	-3	-8	-7	.	.
O=C1C=C(Nc2ccccc2)c2ccccc2C1=O	14	44	-14	.	-14	53*	30	.
COc1ccc(OC)c(NC(=O)CCN2CCN(c3ccccc3F)CC2)c1	5	17	10	-6	0	17	.	.
COc1cccc(Sc2nc(-c3ccccc3)ncc2S(C)(=O)=O)c1	-105	11	-1	.	-188	62*	36	.
Clc1cc(Br)ccc1OCCCNCc1ccccc1	-2	-17	16	37	-3	55*	11	.
CN1CCC2(CC1)Nc1nc(SCc3ccc(Cl)cc3)nn1C1=C2CN(C)CC1	-1	-8	6	4	24	53*	34	.
CCCn1c(SC(C)C(=O)NC2CC2)nnc1-c1ccncc1 (centres undefined)	-2	.	-7	.	12	4	.	.
Cc1ccc(CSCc2nc3ccccc3[nH]2)cc1	.	-39	-18	.	.	.	.	.
CCN(CC)S(=O)(=O)c1ccc(O)c(C(=O)OCC(=O)NC23CC4CC(CC(C4)C2)C3)c1	-7	.	5	-1	5	28	.	.
O=C(N/N=C/c1cc(Br)c(Br)s1)c1ccncc1	16	84*	-1	52	6	51*	31	.
Cn1c(Sc2ccc(Br)cc2)c(C=O)c2ccccc21	17	10	8	-13	-5	84*	72*	53*
CCCOc1ccc(C(=O)CCNC(Cc2c[nH]c3ccccc23)C(=O)O)cc1 (centres undefined)	15	-5	-1	1	9	87*	21	.
Cc1ccsc1CN(C)CC(=O)Nc1cccc(S(=O)(=O)N(C)c2ccccc2)c1	-5	.	7	.	10	7	.	.
CCCCCCc1cc2cc(-c3nnc(-c4ccccc4O)o3)c(=O)oc2cc1O	9	-20	24	109*	19	73*	91*	22
COc1cc(/C=C2\SC(=O)NC2=O)ccc1Oc1ccc([N+](=O)[O-])cc1[N+](=O)[O-]	-4	-36	10	46	25	8	.	.
Cc1ccc(OCC(=O)c2c(N)n(C)c(=O)n(C)c2=O)c([N+](=O)[O-])n1	-12	.	6	.	-6	-26	.	.
CN(C)c1ccnc2c[cH-]cc12.[Fe].c1ccc(-[c-]2[c-](-c3ccccc3)[c-](-c3ccccc3)[c-](-c3ccccc3)[c-]2-c2ccccc2)cc1 (centres undefined)	17	38	0	-13	8	98*	78*	37*!
N#Cc1c(N)nc(-c2ccccc2)nc1-c1ccccc1	1	-18	-1	-12	14	56*	3	.
CCc1ccc(NC(=O)C(CC)Sc2nc3cc4c(cc3c(=O)n2Cc2ccco2)OCO4)cc1 (centres undefined)	14	-12	-17	?	18	81*	9	.
NC1=C(Cl)C(=O)c2ccccc2C1=O	.	.	17	.	.	.	.	.
COc1ccc(-c2c(-c3cc(OC)cc(OC)c3)n(C)c3ccc(-c4ccc(S(N)(=O)=O)cc4)cc23)cc1	12	.	-6	2	12	57*	40	80*
Cc1cccc([C@@H]2[C@@H]3C(=O)N(Cc4ccccc4)C(=O)[C@@H]3[C@]3(C)C(=O)N(c4ccc(C(F)(F)F)cc4)C(=O)N23)c1	-7	-41	0	8	7	84*	74*	33
CC(OC(=O)c1ccc2c(c1)NC(=O)CS2)C(=O)c1ccc(F)cc1 (centres undefined)	-4	.	1	-4	6	8	.	.
O=C(Nc1cccc(-c2cnc3ccccc3n2)c1)c1ccccc1	0	-34	-36	-6	-49	57*	-34	.
COc1ccc(NC(=O)CSc2ccc3c4c(cccc24)C(=O)c2ccccc2-3)cc1	-20	-65	13	-21	1	58*	16	.
SMILES	Jurkat NFkB inh	aSyn 5UTR inh	Gli-Sufu antag	CSC inhib	697 NFkB inh	Mdm2 MdmX PPI	Mdm2 MdmX conf	FLuc counter
O=C(Cn1c(-c2ccccc2)c[n+]2ccsc12)c1ccc([N+](=O)[O-])cc1	-14	-50	39	22	-31	-15	.	.
Cc1nn(-c2ccccn2)c(C)c1Oc1ccccc1O	10	1	4	-10	-2	11	.	.
O=C(CSc1ccc2ccccc2n1)N/N=C/c1ccccc1O	-7	3	3	30	-10	61*	68*	74*
CC(NC(=O)c1cccs1)C(S)c1ccccc1 (centres undefined)	.	3	-17	4	.	.	.	.
CCOC(=O)c1ccc(-c2ccc(/C=N/NC(=O)CN(c3ccccc3Br)S(C)(=O)=O)o2)cc1	-41	-140	-48	41	-102	51*	-4	.
Cc1cc(OCC(=O)Nc2nccs2)c2c(C)cc(=O)oc2c1	10	5	5	-18	15	90*	1	.
COc1cc(O)cc(O)c1C(=O)/C=C/c1ccccc1	-15	-140	11	34	-15	52*	29	.
NC(=O)c1nn(-c2ccccc2)nc1NC(=O)CN1CCCC1	-1	-5	3	-11	18	14	.	.
O=C(Nc1nnc(-c2ccc3c(c2)CCCC3)o1)c1ccccc1	-5	17	-1	92*	-40	57*	66*	47*
CC(=O)Nc1ccc(C(=O)OCC(=O)Nc2c(F)cccc2F)cc1	-1	-3	-2	-2	-8	17	.	.
Cc1nc(SCC2(C)CC2(Cl)Cl)n[nH]1 (centres undefined)	11	-15	2	0	12	-15	.	.
COc1cc(/C=C(\C#N)C(=O)N2CCOCC2)ccc1OCc1ccccc1	-24	-120	-1	-2	8	-32	.	.
CC(C)(C)c1nn(-c2ccccc2)c2nc(Cl)c(C=O)cc12	-11	24	-13	-4	2	1	.	.
O=C(CN1C(=O)c2ccccc2S1(=O)=O)Nc1ncccn1	16	5	-5	-18	4	9	.	.
COc1ccc(S(=O)(=O)Nc2ccccc2OC)cc1NC(=O)c1cc2ccccc2oc1=O	-43	-159	-19	5	-32	73*	-52	.
COc1ccc(/C=N\NC(=O)c2ccc(=O)[nH]n2)cc1O	-4	-7	22	.	-31	17	.	.
